This note sets out measurements from PubChem BioAssay (NCATS).

Assay [1] can be described thus: Stat Signaling Pathway (AID 446; active means well fitted curve in either direction with a large enough effect, not every such curve was filed as active;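 further: ME-180 cervical cancer cells given 40 pM IL-6 alongside compound; SIE-controlled beta-lactamase reporter measured as 460/530 nm FRET emission ratio; on the % scale 0 is the no-effect control and ±100 the full control effect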). A digest of the protocol: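 Normalization used AC90 stimulation (300 pM IL-6) and AC90 inhibition (125 nM pan-JAK inhibitor at 40 pM IL-6). The underlying signal is SIE-driven beta-lactamase in ME-180 cells after 5 h IL-6 exposure with compound.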
Assay [2] deals with Glucocorticoid receptor (Homo sapiens) (UniProt P04150). The assay can be described thus: GR-GFP Redistribution (AID 450;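 active means compounds whose dose series gives a full or clear partial fitted curve of increased nuclear translocation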; further: potency means the concentration at half of the fitted maximal effect). As to conditions: U2OS GR-GFP nuclear translocation, laser cytometry, 2 h.
Sequence of Glucocorticoid receptor (Homo sapiens) (P04150 whole entry, looked up, the tested form may be a part): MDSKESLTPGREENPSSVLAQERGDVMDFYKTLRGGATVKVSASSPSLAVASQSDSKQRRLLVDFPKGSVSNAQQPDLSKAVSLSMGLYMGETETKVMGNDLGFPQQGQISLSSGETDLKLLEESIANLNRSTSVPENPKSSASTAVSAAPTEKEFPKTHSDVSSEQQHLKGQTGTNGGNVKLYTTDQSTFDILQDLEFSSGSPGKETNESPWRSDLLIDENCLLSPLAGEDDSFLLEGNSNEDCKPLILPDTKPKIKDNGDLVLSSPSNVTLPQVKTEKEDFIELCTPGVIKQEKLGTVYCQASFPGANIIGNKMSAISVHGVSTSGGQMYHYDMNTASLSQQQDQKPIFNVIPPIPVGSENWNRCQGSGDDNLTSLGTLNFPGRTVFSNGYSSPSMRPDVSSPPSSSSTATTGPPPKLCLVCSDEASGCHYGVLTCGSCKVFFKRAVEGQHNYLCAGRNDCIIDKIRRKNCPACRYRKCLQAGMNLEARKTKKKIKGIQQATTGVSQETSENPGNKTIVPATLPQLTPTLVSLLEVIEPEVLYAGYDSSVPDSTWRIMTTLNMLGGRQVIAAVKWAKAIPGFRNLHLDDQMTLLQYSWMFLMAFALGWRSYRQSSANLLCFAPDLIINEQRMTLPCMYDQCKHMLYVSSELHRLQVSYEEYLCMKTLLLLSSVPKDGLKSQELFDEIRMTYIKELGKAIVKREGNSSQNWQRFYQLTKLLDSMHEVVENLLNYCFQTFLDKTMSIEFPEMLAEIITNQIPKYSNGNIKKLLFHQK
The target of assay [3] is Mitogen-activated protein kinase 10 (Mus musculus) (UniProt Q61831). The assay can be described thus: JNK3 AlphaScreen Assay (AID 530; active means well fitted curve in either direction with a large enough effect, not every such curve was filed as active;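 further: kinase came from lysate of stimulated human HepG2 cells; signal reports phosphorylation of biotinylated GST-cJun 1-79 at Ser73 with 10 µM ATP; series mostly up to about 57 µM; on the % scale 0 is the no-effect control and ±100 the full control effect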). A digest of the protocol:
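Kinase buffer: 20 mM Tris-HCl pH 7.6, 10 mM MgCl2, 1 mM DTT, 0.1 mM Na3VO4, 0.01% Tween-20; ATP 10 uM. Substrate biotin-GST-cJun(1-79), enzyme from activated HepG2 lysates. Detection by Ser73 phospho-antibody AlphaScreen.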
(Bead proximity is the source of the signal in Alpha formats.)

Assay [4] can be described thus: Cell Viability - N2a (AID 540).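 Further: plate controls were DMSO alone for no effect and tamoxifen control for full effect; nearly all actives have a fitted effect of over 45% in size.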 A digest of the protocol: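 In this qHTS cytotoxicity screen, ATP-dependent luciferase luminescence reports viable N2a cells after a 40 hr compound exposure in complete culture medium. Potencies are AC50 values from standard Hill equation fits.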
A short description of assay [5]: Cell Viability - NIH 3T3 (AID 541). Further: nearly all actives have a fitted effect of over 25% in size. Further: potency means the concentration at half of the fitted maximal effect. In short, it runs like this:
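In this cytotoxicity screen, acute toxicity is scored as an ATP drop measured by CellTiter-Glo in NIH 3T3 fibroblasts following a 40 hr, 37 °C incubation with compound.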

A short description of assay [6]: Cell Viability - HUV-EC-C (AID 542). Further: on the % scale 0 is the no-effect control and ±100 the full control effect; nearly all actives have a fitted effect of over 35% in size. A digest of the protocol: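 Concentration-dependent ATP loss in HUV-EC-C cells is the measure. Exposure lasts 40 hr at 37 °C; luminescence follows CellTiter-Glo addition, and Hill fits give AC50.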
Assay [7] can be described thus: Cell Viability - Mesenchymal (AID 546).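 Further: cells exposed to compound for 40 hours before reading; 0% = DMSO only and -100% = 100 µM tamoxifen.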 A digest of the protocol:
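CellTiter-Glo luminescence (intracellular ATP, 20 min room temperature) after 40 hr compound exposure at 37 °C of 1000 glomerulus-derived human kidney mesenchymal cells/well; AC50 values obtained by fitting qHTS concentration-response data to the Hill equation.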

Assay [8] can be described thus: Cellular Toxicity (caspase-3) HepG2 (AID 654).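 Further: cells exposed to compound for 16 hours before reading; 0% = DMSO alone and 100% = caspase signal from 100 µM tamoxifen.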 In short, it runs like this:
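Concentration-response AC50 values reflect caspase-3/7 induction in HepG2 cells after 16 hours of compound exposure, quantified by luminescence from liberated aminoluciferin and referenced to 100 uM tamoxifen as full stimulation.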

Assay [9] in a line: Cellular Toxicity (caspase-3) HUV-EC-C (AID 656).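 Further: 0% = DMSO basal and 100% = 100 µM tamoxifen.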 In short, it runs like this:
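HUV-EC-C cells (1000/well) in complete medium, compound-treated 16 h at 37 °C; caspase-3/7 activity read by Caspase-Glo 3/7 luminescence. Normalized to DMSO (basal) and 100 uM tamoxifen (100%); AC50 from Hill-equation concentration-response fits.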

Assay [10] in a line: Cellular Toxicity (caspase-3) SHSY5Y (AID 657). In short, it runs like this: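 SH-SY5Y human neuroblastoma cells, 1500/well, exposed to compound for 16 hours at 37 °C in complete medium. Caspase-3/7 activity read by Caspase-Glo luminescence after 1 hr at room temperature, normalized to DMSO and 10 uM staurosporine; AC50 from Hill fit.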
A short description of assay [11]: Cellular Toxicity (caspase-3) BJ (AID 658).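 Further: 0% = DMSO basal and 100% = 10 µM staurosporine.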 In short, it runs like this:
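Caspase-Glo 3/7 luminescence, read 1 hr after reagent at room temperature, in normal BJ fibroblasts exposed 16 hours at 37 °C. AC50 values from Hill-equation concentration-response, scaled between DMSO basal and 10 uM staurosporine as 100%.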

Assay [12] is described as follows: Cellular Toxicity (caspase-3) MRC-5 (AID 659).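 Further: 0% = DMSO basal and 100% = 10 µM staurosporine.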 In short, it runs like this:
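Luminescent Caspase-Glo 3/7 read-out (1 h, room temperature) after a 16 h, 37 °C compound exposure of MRC-5 lung fibroblasts at 1500 cells/well. Concentration-response AC50 from Hill equation; 0% DMSO, 100% 10 uM staurosporine.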

Assay [13] in a line: Cellular Toxicity (caspase-3) SK-N-SH (AID 661).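 Further: 0% = DMSO basal and 100% = 10 µM staurosporine.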 In short, it runs like this:
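Apoptosis readout in SK-N-SH neuroblastoma: Caspase-Glo 3/7 luminescence following 16 hr treatment in complete culture medium. Normalization used DMSO and 10 uM staurosporine controls.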

For assay [14], the target named is Glucocorticoid receptor (Homo sapiens) (UniProt P04150). The assay can be described thus: GR-EFC Redistribution (AID 451; calls by dose curve; further: potency means the concentration at half of the fitted maximal effect). As to conditions: CHO-K1 GR-EFC translocation, beta-gal luminescence, 2 h. In short, it runs like this:
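Translocation of GR-ED fusion to nuclear EA restores b-gal, read by luminescence after 1 h room-temperature detection. Engineered CHO-K1 biosensor cells, 1,000/well, exposed 2 h at 37 C to titrations up to 46 uM final.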

The target in assay [15] is 3',5'-cyclic-AMP phosphodiesterase 4B (Homo sapiens) (UniProt Q07343). The assay is described as follows: qHTS Assay for Inhibitors of PDE-IV (AID 607; active means well fitted activation curve with a large enough effect in the main read-out, with a control signal flat, not every such curve was filed as active; further: % of control where 0% means no effect). In short, it runs like this:
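HEK293 ACTOne cells with CNG channel (1000/well), endogenous PDE4; membrane potential dye, compounds up to 22.9 uM final. Fluorescence Ex 535/Em 590; RO 20-1724 (100 uM final) as reference.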

A short description of assay [16]: Cell Viability - H-4-II-E (AID 543). Further: on the % scale 0 is the no-effect control and ±100 the full control effect; nearly all actives have a fitted effect of over 35% in size. In short, it runs like this: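 AC50 from Hill-modelled qHTS concentration-response curves. H-4-II-E rat hepatoma cells in complete medium, 40 hr exposure at 37 °C, viability by CellTiter-Glo ATP luminescence.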
A short description of assay [17]: Cell Viability - SH-SY5Y (AID 544).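 Further: 0% = DMSO alone and -100% = 100 µM tamoxifen; nearly all actives have a fitted effect of over 55% in size.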 In short, it runs like this:
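Quantitative HTS in SH-SY5Y neuroblastoma cells, 40 hr treatment at 37 °C, ATP content by luciferase luminescence; AC50 from Hill fits.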

Assay [18] is described as follows: Cell Viability - Renal Proximal Tubule (AID 545).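 Further: 0% = DMSO only and -100% = 100 µM tamoxifen; nearly all actives have a fitted effect of over 40% in size.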 In short, it runs like this:
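Rat renal proximal tubule primary cells, 1000/well, exposed to compounds for 40 hr at 37 °C in complete medium; cellular ATP read by CellTiter-Glo luminescence. AC50 from concentration-response fitted with standard Hill equation.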

Assay [19] in a line: Cellular Toxicity (caspase-3) Jurkat (AID 655).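 Further: cells exposed to compound for 16 h at 37 °C before reading.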 In short, it runs like this: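 Jurkat cells (5000/well) in complete medium exposed 16 h at 37 C; caspase-3/7 activity read by Caspase-Glo luminescence after 20 min at room temperature. Normalized to DMSO and 100 uM tamoxifen; AC50 from Hill fits.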
A short description of assay [20]: Cellular Toxicity (caspase-3) Mesangial (AID 660).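 Further: cells exposed to compound for 16 h before the caspase read.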 A digest of the protocol: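 AC50 values come from Hill-equation fits of caspase 3/7 activation, measured as Caspase-Glo luminescence in human glomerular mesangial cells exposed to compound for 16 h at 37 °C; 100% set by 100 uM tamoxifen.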

Several values for one entry are separate records, joined by “and”; a condition that tells them apart may be missing. Equal values may be shown once. Unmarked numbers belong to inactive results. Results filed as inconclusive are left out. Activity calls are given as the source filed them. Unless noted, the call rests on the fitted dose curve; in most records, active means well fitted curve in the direction sought with a large enough effect; inconclusive means small, poorly fitted or top-dose-only effect, or another doubt; inactive means no such curve, though single readings can be large; an effect the other way counts as inactive or inconclusive.

Sequence of 3',5'-cyclic-AMP phosphodiesterase 4B (Homo sapiens) (Q07343 whole entry, looked up): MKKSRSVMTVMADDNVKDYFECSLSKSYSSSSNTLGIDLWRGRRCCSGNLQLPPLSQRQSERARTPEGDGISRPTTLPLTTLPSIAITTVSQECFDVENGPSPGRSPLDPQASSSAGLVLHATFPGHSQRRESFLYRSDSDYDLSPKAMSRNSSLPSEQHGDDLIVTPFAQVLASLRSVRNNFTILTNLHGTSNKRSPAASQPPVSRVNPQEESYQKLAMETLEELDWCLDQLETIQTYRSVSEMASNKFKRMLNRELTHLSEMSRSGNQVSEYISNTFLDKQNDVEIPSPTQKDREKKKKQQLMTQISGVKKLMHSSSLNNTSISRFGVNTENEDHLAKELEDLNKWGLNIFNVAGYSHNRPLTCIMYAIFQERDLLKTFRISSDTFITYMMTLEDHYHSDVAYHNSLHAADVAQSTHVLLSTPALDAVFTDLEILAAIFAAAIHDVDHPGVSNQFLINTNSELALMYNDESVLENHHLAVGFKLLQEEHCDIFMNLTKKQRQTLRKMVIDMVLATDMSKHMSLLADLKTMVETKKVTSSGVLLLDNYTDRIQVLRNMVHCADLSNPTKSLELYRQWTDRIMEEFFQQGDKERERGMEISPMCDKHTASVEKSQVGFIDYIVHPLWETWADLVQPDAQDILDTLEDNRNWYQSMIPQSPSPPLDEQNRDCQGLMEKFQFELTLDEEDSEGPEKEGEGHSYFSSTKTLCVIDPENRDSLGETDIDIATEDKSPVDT

For the molecule `CC[C@]1(O)CC2CN(CCc3c([nH]c4ccccc34)[C@@](C(=O)OC)(c3cc4c(cc3OC)N(C=O)[C@H]3[C@@](O)(C(=O)OC)[C@H](OC(C)=O)[C@]5(CC)C=CCN6CC[C@]43[C@@H]65)C2)C1` (stereo not given in full), in [1], the result was inactive. Besides, in assay [2], the Potency is greater than 20.6 µM.
As to `Nc1ccccc1N`, the molecule was called inactive in assay [3], in assay [4], in [6], in assay [7], in [8] and in [9]. Besides, the result in [10], in assay [11], in assay [12] and in [13] was inactive. Also, the Potency in assay [5] was 6.31 µM (active).
As to `Cc1ccccc1CN1C2=NCCN2C(=O)C2=C1CCN(Cc1ccccc1)C2`, the call in assay [1] and in [15] was inactive. The Potency in assay [2] was greater than 46 µM; in [14], greater than 9.22 µM. The activity change, negative = inhibition in [3] is -0.448% [at 11.4 µM].
On to `CC(=O)O[C@H]1C(=O)[C@@]2(C)[C@H]([C@H](OC(=O)c3ccccc3)[C@]3(O)C[C@H](OC(=O)[C@H](O)[C@@H](NC(=O)c4ccccc4)c4ccccc4)C(C)=C1C3(C)C)[C@]1(OC(C)=O)CO[C@@H]1C[C@@H]2O`, for which the Potency in [2] and in assay [14] was greater than 46 µM each time. For the same molecule, the outcome in assay [3] and in assay [15] was inactive.
`Cc1ccc(N)cc1O`: the outcome in assay [3], in [4], in assay [6], in [16], in assay [17] and in [18] was inactive. Besides, the result in assay [7], in assay [8], in [19], in [9], in [10] and in assay [11] was inactive. Besides, the molecule was called inactive in assay [12], in assay [20] and in assay [13]. Besides, the Potency result in assay [5] is “inactive”.
As for `O=C1NC(=O)C(c2cn(-c3ccccc3)nc2-c2ccc(F)cc2)N1` (stereo not given), in assay [1], the molecule was called inactive. Moreover, the Potency in assay [2] was greater than 20.6 µM.
Turning to `COc1ccc2c(OC)c3ccoc3nc2c1OC`, the molecule was classed as inactive in assay [1], in assay [3] and in assay [15]. In addition, the Potency in [2] was > 20.6 µM and > 46 µM; in assay [14] it was > 20.6 µM and > 46 µM.
As to `COc1ccc(C[C@H](N)C(=O)N[C@@H]2[C@H](O)[C@H](n3cnc4c(N(C)C)ncnc43)O[C@@H]2CO)cc1`, the Potency in [2] and in [14] was greater than 20.6 µM throughout. Also, the call in [3] and in assay [15] was inactive.
`CC(=O)O[C@@H]1CC(C)=C2[C@H]1[C@H](C)CC[C@H]2/C=C(\C)C(=O)O`: the molecule was called inactive in assay [3], in assay [4], in [6], in assay [16], in assay [17] and in [18]. The molecule was called inactive in [7], in assay [8], in assay [19], in assay [9], in assay [10] and in assay [11]. In addition, the call in assay [12], in assay [20] and in assay [13] was inactive. Also, in assay [5], the Potency result was “inactive”.
